Laboratory results reported in PubChem BioAssay AID1159580 (chemical genetic matrix, 2015).
Values joined by “and” are separate entries in the source; they are usually repeats but may differ in a detail not shown here. Equal values may be shown once. About 2,000 (36%) of roughly 5,500 compounds were called active. Another 18% or so got no clear call; they are omitted. Cut-off read from the data, not from the text of the source: active = normalized growth mostly below about 0.91 (no sharp cut-off); inconclusive = no clear call, values can overlap the other calls; inactive = mostly above about 0.92. This is one part of the list.

Assay: chemical genetic growth profiling, strain panel (AID 1159580);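 note: tested at 20 µM; growth read once vehicle control cultures reached saturation at 30 °C; 1 = growth at the plate median or of vehicle wells; lower values mean less growth of the strain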
Conditions: S. cerevisiae deletion strains, growth OD

Measured: normalized growth

CO[C@@H]1[C@@H](O[C@@H]2O[C@H](C)[C@@H](O[C@H]3C[C@@](C)(O)[C@H](O)[C@H](C)O3)[C@H](N(C)C)[C@H]2O)[C@@H](CC=O)C[C@@H](C)[C@@H](O[C@H]2CC[C@H](N(C)C)[C@@H](C)O2)/C=C/C=C/C[C@H](C)OC(=O)C[C@H]1O
inactive: locus YAL021C, strain ccr4, stronger effect = lower value 1.02 | locus YAL026C, strain drs2, stronger effect = lower value 1.01 | locus YAL030W, strain snc1, stronger effect = lower value 0.997 | locus YBL061C, strain skt5, stronger effect = lower value 1.02 | locus YBR009C, strain hhf1, stronger effect = lower value 1.01 | locus YBR021W, strain FUR4, stronger effect = lower value 1.03 | locus YBR023C, strain chs3, stronger effect = lower value 1.01 | locus YBR171W, strain sec66, stronger effect = lower value 1.02 | locus YBR229C, strain ROT2, stronger effect = lower value 1.02 | locus YBR231C, strain swc5, stronger effect = lower value 1.02 | locus YBR279W, strain paf1, stronger effect = lower value 1.03 | locus YCL011C, strain gbp2, stronger effect = lower value 1.01 | locus YCL016C, strain dcc1, stronger effect = lower value 1.01 | locus YCL029C, strain bik1, stronger effect = lower value 1 | locus YCL061C, strain MRC1, stronger effect = lower value 1.01 | locus YCL069W, strain vba3, stronger effect = lower value 1.01 | locus YCR088W, strain abp1, stronger effect = lower value 1.02 | locus YDL005C, strain med2, stronger effect = lower value 1.01 | locus YDL035C, strain GPR1, stronger effect = lower value 1 | locus YDL040C, strain nat1, stronger effect = lower value 1.02 | locus YDL074C, strain BRE1, stronger effect = lower value 1.04 | locus YDL101C, strain DUN1, stronger effect = lower value 1.01 | locus YDL185W, strain tfp1, stronger effect = lower value 0.976 | locus YDL192W, strain arf1, stronger effect = lower value 0.998 | locus YDR001C, strain nth1, stronger effect = lower value 1.01 | locus YDR069C, strain doa4, stronger effect = lower value 1 | locus YDR101C, strain arx1, stronger effect = lower value 1.02 | locus YDR137W, strain rgp1, stronger effect = lower value 1.02 | locus YDR150W, strain NUM1, stronger effect = lower value 1.02 | locus YDR159W, strain sac3, stronger effect = lower value 1.01 | locus YDR162C, strain NBP2, stronger effect = lower value 1.01 | locus YDR195W, strain ref2 1 | locus YDR297W, strain sur2, stronger effect = lower value 1.01 | locus YDR318W, strain mcm21, stronger effect = lower value 0.996 | locus YDR334W, strain swr1, stronger effect = lower value 1.03 | locus YDR335W, strain msn5, stronger effect = lower value 1.01 | locus YDR388W, stronger effect = lower value 1 | locus YDR392W, strain spt3, stronger effect = lower value 1.02 | locus YDR502C, strain sam2, stronger effect = lower value 0.989 | locus YEL003W, strain gim4, stronger effect = lower value 1.01 | locus YEL037C, strain rad23, stronger effect = lower value 1.01 | locus YEL061C, strain CIN8 (second series), stronger effect = lower value 1.01 | locus YEL061C, strain CIN8, stronger effect = lower value 1.01 | locus YER015W, strain faa2, stronger effect = lower value 1 | locus YER016W, strain bim1, stronger effect = lower value 1.01 | locus YER110C, stronger effect = lower value 0.967 | locus YER111C, strain swi4, stronger effect = lower value 1.01 | locus YER155C, strain BEM2 (second series), stronger effect = lower value 1.02 | locus YER155C, strain BEM2, stronger effect = lower value 1.01 | locus YER167W, strain BCK2, stronger effect = lower value 1.02 | locus YFR010W, strain ubp6, stronger effect = lower value 1.02 | locus YGL078C, strain dbp3, stronger effect = lower value 0.982 | locus YGL086W, strain mad1, stronger effect = lower value 0.994 | locus YGL167C, strain pmr1, stronger effect = lower value 1.01 | locus YGL173C, strain kem1, stronger effect = lower value 1.01 | locus YGL227W, strain vid30, stronger effect = lower value 1.02 | locus YGL240W, strain doc1, stronger effect = lower value 0.999 | locus YGL248W, strain PDE1, stronger effect = lower value 1.02 | locus YGL253W, strain hxk2, stronger effect = lower value 1.01 | locus YGR078C, strain PAC10, stronger effect = lower value 1.01 | locus YGR135W, strain pre9, stronger effect = lower value 0.955 | locus YGR229C, strain SMI1, stronger effect = lower value 1.03 | locus YGR252W, strain gcn5, stronger effect = lower value 0.95 | locus YHR013C, strain ard1, stronger effect = lower value 1.03 | locus YHR027C, strain rpn1, stronger effect = lower value 1.01 | locus YHR030C, strain SLT2, stronger effect = lower value 1.02 and 0.972 | locus YHR079C, strain IRE1 (second series), stronger effect = lower value 1 | locus YHR079C, strain IRE1, stronger effect = lower value 0.961 | locus YHR094C, strain hxt1, stronger effect = lower value 1 | locus YHR129C, strain ARP1, stronger effect = lower value 1.02 | locus YHR142W, strain chs7, stronger effect = lower value 1 | locus YHR200W, strain rpn10, stronger effect = lower value 0.984 | locus YIL066C, strain RNR3, stronger effect = lower value 1.03 | locus YIL073C, strain SPO22, stronger effect = lower value 0.928 | locus YIL125W, strain kgd1, stronger effect = lower value 0.997 | locus YIR030C, strain dcg1, stronger effect = lower value 1 | locus YJL092W, strain hpr5, stronger effect = lower value 1.01 | locus YJL095W, strain BCK1 (second series), stronger effect = lower value 1.01 | locus YJL095W, strain BCK1, stronger effect = lower value 1.01 and 0.969 | locus YJL115W, strain asf1, stronger effect = lower value 1.02 | locus YJL129C, strain trk1, stronger effect = lower value 1 | locus YJL134W, strain LCB3, stronger effect = lower value 1.01 | locus YJL154C, strain vps35, stronger effect = lower value 1.02 | locus YJL164C, strain tpk1, stronger effect = lower value 1 | locus YJL166W, strain qcr8, stronger effect = lower value 1.02 | locus YJL168C, strain set2, stronger effect = lower value 0.979 | locus YJL187C, strain SWE1 (second series), stronger effect = lower value 1.02 | locus YJL187C, strain SWE1, stronger effect = lower value 1.01 | locus YJR043C, strain POL32, stronger effect = lower value 1 | locus YJR066W, strain TOR1, stronger effect = lower value 0.922 | locus YJR075W, strain HOC1, stronger effect = lower value 0.991 | locus YKL009W, strain mrt4, stronger effect = lower value 0.969 | locus YKL068W, stronger effect = lower value 1.02 | locus YKL085W, strain MDH1 (second series), stronger effect = lower value 1.01 | locus YKL085W, strain MDH1, stronger effect = lower value 1.01 | locus YKL160W, strain elf1, stronger effect = lower value 1.02 | locus YKR001C, strain vps1, stronger effect = lower value 0.982 | locus YKR026C, strain gcn3, stronger effect = lower value 1.02 | locus YKR091W, strain srl3, stronger effect = lower value 1.01 | locus YLL001W, strain dnm1, stronger effect = lower value 1.01 | locus YLL026W, stronger effect = lower value 1.01 | locus YLL041C, strain sdh2, stronger effect = lower value 1.01 | locus YLR027C, strain aat2, stronger effect = lower value 1.01 | locus YLR039C, strain RIC1, stronger effect = lower value 0.943 | locus YLR058C, strain SHM2, stronger effect = lower value 1.02 | locus YLR102C, strain apc9, stronger effect = lower value 0.997 | locus YLR113W, strain HOG1, stronger effect = lower value 0.965 | locus YLR221C, strain rsa3, stronger effect = lower value 1 | locus YLR258W, strain gsy2, stronger effect = lower value 1.01 | locus YLR262C, strain YPT6 (second series), stronger effect = lower value 1.02 | locus YLR262C, strain YPT6, stronger effect = lower value 0.989 | locus YLR268W, strain sec22, stronger effect = lower value 0.996 | locus YLR320W, strain mms22, stronger effect = lower value 1.02 | locus YLR330W, strain CHS5, stronger effect = lower value 1.01 | locus YLR342W, strain FKS1 (second series), stronger effect = lower value 0.999 | locus YLR342W, strain FKS1, stronger effect = lower value 1.02 | locus YLR357W, strain rsc2, stronger effect = lower value 1.02 | locus YLR370C, strain arc18, stronger effect = lower value 1.01 | locus YLR371W, strain rom2, stronger effect = lower value 1 | locus YLR384C, strain iki3, stronger effect = lower value 1.03 | locus YLR418C, strain cdc73, stronger effect = lower value 0.967 | locus YML016C, strain PPZ1, stronger effect = lower value 1.01 | locus YML032C, strain rad52, stronger effect = lower value 0.955 | locus YML120C, strain ndi1, stronger effect = lower value 1.01 | locus YML124C, strain tub3, stronger effect = lower value 1 | locus YMR058W, strain fet3, stronger effect = lower value 1.02 | locus YMR078C, strain ctf18, stronger effect = lower value 0.993 | locus YMR125W, strain sto1, stronger effect = lower value 1.01 | locus YMR129W, stronger effect = lower value 1.02 | locus YMR205C, strain PFK2, stronger effect = lower value 1.03 | locus YMR223W, strain ubp8, stronger effect = lower value 0.975 | locus YMR231W, strain pep5, stronger effect = lower value 1 | locus YMR263W, strain SAP30, stronger effect = lower value 1.01 | locus YMR307W, strain GAS1, stronger effect = lower value 0.959 | locus YNL067W, strain RPL9B, stronger effect = lower value 1.01 | locus YNL071W, strain lat1, stronger effect = lower value 1 | locus YNL153C, strain GIM3, stronger effect = lower value 1.01 | locus YNL183C, strain NPR1, stronger effect = lower value 0.921 | locus YNL209W, strain ssb2, stronger effect = lower value 1.02 | locus YNL233W, strain BNI4, stronger effect = lower value 1 | locus YNL248C, strain rpa49, stronger effect = lower value 1.01 | locus YNL250W, strain rad50, stronger effect = lower value 0.989 | locus YNL271C, strain bni1, stronger effect = lower value 1 | locus YNL298W, strain CLA4, stronger effect = lower value 0.997 | locus YNL307C, strain MCK1, stronger effect = lower value 0.993 | locus YNL322C, strain KRE1 (second series), stronger effect = lower value 1.01 | locus YNL322C, strain KRE1, stronger effect = lower value 1.02 | locus YNR049C, strain mso1, stronger effect = lower value 1.02 | locus YNR052C, strain pop2, stronger effect = lower value 0.996 | locus YOL012C, strain htz1 0.441 | locus YOL147C, strain pex11, stronger effect = lower value 0.991 | locus YOR001W, strain rrp6, stronger effect = lower value 0.998 | locus YOR061W, strain CKA2, stronger effect = lower value 1.01 | locus YOR069W, strain VPS5, stronger effect = lower value 1.01 | locus YOR070C, strain gyp1, stronger effect = lower value 1.01 | locus YOR080W, strain dia2, stronger effect = lower value 1.01 | locus YOR083W, strain WHI5, stronger effect = lower value 1.02 | locus YOR106W, strain vam3, stronger effect = lower value 1.03 | locus YOR136W, strain idh2, stronger effect = lower value 1 | locus YOR144C, strain elg1, stronger effect = lower value 0.992 | locus YOR184W, strain ser1, stronger effect = lower value 0.967 | locus YOR231W, strain MKK1, stronger effect = lower value 0.973 | locus YOR265W, strain rbl2, stronger effect = lower value 1.01 | locus YOR270C, strain vph1, stronger effect = lower value 0.997 | locus YOR290C, strain snf2, stronger effect = lower value 1 | locus YOR316C, strain cot1, stronger effect = lower value 1.01 | locus YPL051W, strain arl3, stronger effect = lower value 1.01 | locus YPL055C, strain LGE1, stronger effect = lower value 1.03 | locus YPL078C, strain atp4, stronger effect = lower value 1.01 | locus YPL106C, strain sse1, stronger effect = lower value 1.04 | locus YPL240C, strain hsp82, stronger effect = lower value 1.01 | locus YPL256C, strain CLN2, stronger effect = lower value 1 | locus YPR119W, strain clb2, stronger effect = lower value 0.994 | locus YPR141C, strain kar3, stronger effect = lower value 1.02 | locus YPR163C, strain tif3, stronger effect = lower value 1.01 | locus YPR167C, strain met16, stronger effect = lower value 1 | strain wtn01, stronger effect = lower value 0.989
